The campaign covered roughly 400,000 compounds. About 2,100 (0.53%) were called active. Not shown: some 14% with an inconclusive outcome. This is one part of a sample in which actives are shown more often than they occur. How the calls were made is not given here.

The target in this test is Ataxin-2 (Homo sapiens) (UniProt Q99700). Briefly: qHTS for Inhibitors of ATXN expression. Type of test: functional.
Chain of Ataxin-2 (Homo sapiens) (Q99700 whole entry): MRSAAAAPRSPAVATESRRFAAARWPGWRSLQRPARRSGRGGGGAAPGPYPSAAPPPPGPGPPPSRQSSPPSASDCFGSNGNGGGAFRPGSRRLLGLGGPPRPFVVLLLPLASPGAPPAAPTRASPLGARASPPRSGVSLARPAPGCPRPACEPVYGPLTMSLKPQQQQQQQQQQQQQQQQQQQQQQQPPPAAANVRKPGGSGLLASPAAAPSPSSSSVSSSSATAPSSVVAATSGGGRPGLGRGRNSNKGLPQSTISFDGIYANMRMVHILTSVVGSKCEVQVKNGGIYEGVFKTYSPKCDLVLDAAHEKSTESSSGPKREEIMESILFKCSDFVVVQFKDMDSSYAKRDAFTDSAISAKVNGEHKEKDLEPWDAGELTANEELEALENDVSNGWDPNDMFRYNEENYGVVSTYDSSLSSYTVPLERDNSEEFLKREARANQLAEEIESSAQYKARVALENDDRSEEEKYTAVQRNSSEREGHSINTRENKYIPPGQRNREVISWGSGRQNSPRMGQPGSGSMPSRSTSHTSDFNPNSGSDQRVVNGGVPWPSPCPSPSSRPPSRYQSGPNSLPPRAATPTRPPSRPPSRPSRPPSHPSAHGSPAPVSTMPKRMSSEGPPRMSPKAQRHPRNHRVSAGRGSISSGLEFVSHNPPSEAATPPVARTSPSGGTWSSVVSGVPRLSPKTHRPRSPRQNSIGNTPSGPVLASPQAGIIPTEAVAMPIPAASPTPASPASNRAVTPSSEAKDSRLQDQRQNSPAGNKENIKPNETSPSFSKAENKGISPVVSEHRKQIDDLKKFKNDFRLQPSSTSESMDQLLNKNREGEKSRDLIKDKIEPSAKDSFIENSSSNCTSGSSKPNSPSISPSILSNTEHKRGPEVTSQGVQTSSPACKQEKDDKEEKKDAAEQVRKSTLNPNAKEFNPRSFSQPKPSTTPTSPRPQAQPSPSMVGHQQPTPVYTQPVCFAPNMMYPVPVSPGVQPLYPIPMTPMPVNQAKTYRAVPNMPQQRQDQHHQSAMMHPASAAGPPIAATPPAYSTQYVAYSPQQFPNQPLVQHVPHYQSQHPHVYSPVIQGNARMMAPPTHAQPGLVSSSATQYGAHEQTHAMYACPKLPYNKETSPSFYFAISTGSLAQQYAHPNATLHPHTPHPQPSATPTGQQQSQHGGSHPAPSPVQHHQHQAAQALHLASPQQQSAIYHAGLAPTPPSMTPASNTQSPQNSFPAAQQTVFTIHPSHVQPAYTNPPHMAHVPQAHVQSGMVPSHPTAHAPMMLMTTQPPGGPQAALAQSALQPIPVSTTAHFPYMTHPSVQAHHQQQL
For `O=C(Nc1ccccc1Cl)C1C(c2ccccc2)C1(Cl)Cl` (stereo unspecified), the Potency entry was “inactive”.
On to `COc1cccc(CNC(=O)c2cc(S(=O)(=O)N3CCCC3)cn2C)c1`, for which the Potency result was “inactive”.
Turning to `CC(C)C[C@H]1COc2cccc(N3CCN(Cc4ccccc4F)CC3)c2S(=O)(=O)N1`, the Potency was 12.6 µM (active).
With `CN1Cc2c(N3CCOCC3)nc3sc(C(=O)c4ccc(Br)cc4)c(N)c3c2CC1(C)C`, the Potency entry is “inactive”.
For the molecule `CCN(CC)c1ccc2c(C)c(CN3CCOCC3)c(=O)oc2c1`, the Potency entry is “inactive”.
For `CCOCCCn1c(=N)c(C(=O)NC(C)c2ccccc2)cc2c(=O)n3cccc(C)c3nc21` (stereo unspecified), the Potency entry was “inactive”.
Turning to `COc1ccc(NC(=O)c2cc3c(=O)n(C)c4ccccc4c3s2)cc1OC`, the Potency entry is “inactive”.
With `COc1ccc(C)cc1NC(=O)c1cc2c(=O)n3ccccc3nc2n1C`, the Potency entry was “inactive”.
`C/C(=N\NC(=O)C1CC1)c1ccc(OC(F)F)cc1`: the Potency result is “inactive”.
In the case of `O=C(Oc1ccc2c(-c3ccccc3)cc(=O)oc2c1)C1CCCCC1`, the Potency entry is “inactive”.
As to `COc1cccc(/C=C/C(=O)c2ccc(NC3=NCCCS3)cc2)c1`, the Potency was 39.8 µM (active).
Under `COc1cc(/C=C2/SC(=S)N(c3c(C)n(C)n(-c4ccccc4)c3=O)C2=O)ccc1O` stands 31.6 µM (active).
With `CCOC(=O)NN=C1c2ccccc2-c2nc3nonc3nc21`, the Potency was 3.77 µM (active).
Consider `CCN1CCc2c(sc(NC(=O)c3ccc(S(=O)(=O)N4CCCC(C)C4)cc3)c2C(=O)OC)C1` (stereo unspecified), for which the Potency result is “inactive”.
`COc1ccccc1CNc1nc(NCc2ccc(C(C)C)cc2)c2sccc2n1`: the Potency was 31.6 µM (active).
As for `c1ccc(C2=NN=C(c3ccncc3)c3ccc4ccccc4c3N2)cc1`, the Potency result is “inactive”.
Under `Cc1cc(NC(=O)C(C)SCC(=O)O)no1` (stereo unspecified) stands “inactive”; under `CC(C)(C)c1ccc(C(=O)O/N=C(\N)Cc2cccs2)cc1`, 31.6 µM (active); under `CC1(C)C2CC=C(/C=N/NC(=S)NCCc3ccccc3)C1C2` (stereo unspecified), “inactive”.
With `O=C(Nc1cccc(S(=O)(=O)N2CCCCCC2)c1)c1ccc(O)nc1`, the Potency entry was “inactive”.
To `CC(/C=N\NC(=O)Cn1cncn1)=C/c1ccc(C(C)C)cc1` belongs “inactive”; to `Cc1ccc2oc(Nc3nc(C)c(C)c(C)n3)nc2c1`, “inactive”.
As to `COc1ccc(C2c3ccc4ccccc4c3Oc3ncn(CCN4CCOCC4)c(=N)c32)cc1` (stereo unspecified), the Potency was 14.1 µM (active).
For `CCC(C)[C@H]1CN=C(S)N1CCc1cc(C(F)(F)F)cc(C(F)(F)F)c1` (stereo partly specified), the Potency was 35.5 µM (active).
Consider `Cc1ccccc1-c1nc(C#N)c(N2CCCCC2)o1`, for which the Potency entry was “inactive”.
In the case of `CCSc1ccc(-c2nn(-c3ccccc3)cc2/C=C(/C#N)C(=O)NC)cc1`, the Potency entry is “inactive”.
For `O=S(=O)(Oc1ccc(Cl)cc1)c1cccc2cccnc12`, the Potency entry was “inactive”.
Regarding `Cc1ccc(NC(=O)CN(C)C(=O)Cn2ncc(Cl)c(Cl)c2=O)cc1`, the Potency is 28.2 µM (active).
Take `Cc1cc(Nc2cccc(Cl)c2)nc2ccc(NC(=O)COc3ccc(Cl)cc3)cc12`: the Potency result is “inactive”.
Under `CCOCCCn1c(=N)c(C(=O)NC2CCCC2)cc2c(=O)n3cc(C)ccc3nc21` stands “inactive”; under `O=C(O)c1cc2c(ncc3c(=O)n(-c4ccccc4)[nH]c32)s1`, “inactive”.
On to `Brc1cc(Br)c2nc(-c3ccc(N4CCOCC4)cc3)ccc2c1`, for which the Potency entry was “inactive”.
Regarding `Cc1nc(N2N=C3/C(=C/c4ccc(F)cc4)CCCC3C2c2ccc(F)cc2)sc1C(=O)N(C)C` (stereo unspecified), the Potency result was “inactive”.
`Oc1c(Cl)cc(Cl)cc1/C=N\c1cc(C(F)(F)F)ccc1N1CCc2ccccc2C1`: the Potency entry was “inactive”.
In the case of `CCCNC(=O)C[S+]([O-])Cc1nc(-c2ccccc2C)oc1C` (stereo unspecified), the Potency result was “inactive”.
Take `COc1ccccc1CCn1cnc(Cc2ccccc2)c1C(C)C`: the Potency is 39.8 µM (active).
Consider `CCCC(=O)N(Cc1cc2cc(OC)ccc2nc1O)c1ccccc1OC`, for which the Potency entry is “inactive”.
With `COc1ccc(C(=N)NOC(=O)/C=C/c2ccccc2)cc1`, the Potency result is “inactive”.
On to `CSc1ncc(C(=O)Nc2ccccc2Cl)c(C)n1`, for which the Potency result is “inactive”.
Consider `O=C1c2[nH]nc(-c3ccc(F)cc3)c2C(c2ccccc2F)N1c1ccccc1` (stereo unspecified), for which the Potency was 22.4 µM (active).
In the case of `CCn1nc(NC(=O)c2ccco2)c2cc3ccccc3nc21`, the Potency result is “inactive”.
`CCC1S/C(=N/N=C/c2ccco2)N(Cc2ccccc2)C1=O` (stereo unspecified): the Potency result was “inactive”.
Regarding `O[C@@H]1[C@@H]2c3cc4c(cc3CN3CCC(=C[C@@H]1O)[C@H]23)OCO4`, the Potency is 6.31 µM (active).
With `NC(=O)c1cc(S(=O)(=O)NCc2ccccc2)cs1`, the Potency result was “inactive”.
Consider `COc1ccc(/C(C)=N/Nc2nc3ccccc3n3cnnc23)cc1OC`, for which the Potency entry was “inactive”.
Regarding `Cc1ccc(NC(=O)COC(=O)CSC(=S)N2CCOCC2)cc1`, the Potency result is “inactive”.
To `Cc1ccc2nc3c(cc(C(N)=S)c(=N)n3CCCOC(C)C)c(=O)n2c1` belongs “inactive”.
Take `Cc1ccc(S(=O)(=O)N[C@H](C(=O)Oc2ccc3c(C(F)(F)F)cc(=O)oc3c2)c2ccccc2)cc1`: the Potency entry is “inactive”.
Consider `COC(=O)c1ccc(CSc2cc(C)c3ccccc3n2)o1`, for which the Potency entry is “inactive”.
Consider `Cc1ccc(NC(=O)CSc2nc3ccccc3c(=O)n2CCCN2CCCCC2)cc1C`, for which the Potency is 31.6 µM (active).
For the molecule `CCCCn1nc(NC(=O)c2cccs2)c2cc3ccccc3nc21`, the Potency result was “inactive”.
Consider `CCN(CC)C(=O)CSc1nc2ccccc2c(=O)n1CCC(=O)N1CCN(c2ccccc2)CC1`, for which the Potency result is “inactive”.
Consider `N#CC1=C(N)Oc2cc(N)ccc2C1c1ccccc1Cl` (stereo unspecified), for which the Potency entry is “inactive”.
Under `CCN(C(=O)COC(=O)/C=C/c1ccc2c(c1)OCO2)c1c(N)n(Cc2ccccc2)c(=O)[nH]c1=O` stands “inactive”.
Turning to `CN(Cc1nc(-c2cnccn2)no1)C1CC(C)(C)NC(C)(C)C1`, the Potency entry was “inactive”.
Under `CCCCn1nc(C(=O)Nc2cc(C(F)(F)F)ccc2N2CCOCC2)ccc1=O` stands 39.8 µM (active).
Take `Cc1cc2c(NC(=O)CC(C)(C)CC(=O)O)cccc2nn1`: the Potency result is “inactive”.
For the molecule `Cc1cc(C)n(-c2nc(NCCCN(C)C)c3c4c(sc3n2)CCCC4)n1`, the Potency is 25.1 µM (active).
On to `Cc1ccc(C(=O)N2N=C(c3ccc(Br)cc3)CC2c2ccccc2O)cc1` (stereo unspecified), for which the Potency is 42.3 µM (active).
As to `CCCC(=O)NC(N=C(S)Nc1ccc(N=Nc2ccccc2)cc1)C(Cl)(Cl)Cl` (stereo unspecified), the Potency was 22.4 µM (active).
As to `CCCOc1ccc(C(=O)c2ccccc2C(=O)OC2CCOC2=O)cc1OCCC` (stereo unspecified), the Potency was 39.8 µM (active).
Under `COc1ccc(-c2nc3ccc(C)cn3c2Cc2ccc(C)cc2)cc1OC` stands 20 µM (active).
As for `COc1ccc(C(C(=O)NC2CCCCC2)N(C(=O)CCl)c2ccc(C)cc2)cc1` (stereo unspecified), the Potency is 7.08 µM (active).
`CC(Nc1nc(-c2ccc(F)cc2)cs1)c1nc2cc(Cl)c(Cl)cc2n1CCCO` (stereo unspecified): the Potency is 39.8 µM (active).
Under `CCOC(=O)c1cc2c(=O)n3ccccc3nc2n(CC(C)C)/c1=N\C(=O)C(C)Oc1ccccc1` (stereo unspecified) stands “inactive”; under `O=S(=O)(O)c1cccc2cccc(Nc3ccccc3)c12`, “inactive”.
Take `CCOC(=O)CNc1c(-c2ccc(F)cc2)nc2cnccn12`: the Potency entry is “inactive”.
To `Clc1cccc(Cc2c(-c3ccco3)nc3ccc(Cl)cn23)c1` belongs 28.2 µM (active); to `COCCN=C(S)N1CCN(c2cccc(C(F)(F)F)c2)CC1`, “inactive”; to `O=C(Cn1ncc(Cl)c(Cl)c1=O)N1CCOCC1`, 39.8 µM (active).
`COc1ccc(OC)c(/C=N/NC(=O)CNC(=O)c2ccc(S(=O)(=O)N3CCOCC3)cc2)c1`: the Potency result is “inactive”.
With `CCCCn1c(N)c(N(CCOC)C(=O)CN2c3ccccc3CC2C)c(=O)[nH]c1=O` (stereo unspecified), the Potency result was “inactive”.
Under `CC(C)c1cc(=O)oc2c3c4c(cc12)CCCN4CCC3` stands “inactive”; under `Cc1cc(NC(=O)CNCC(c2ccccc2)N(C)C)c([N+](=O)[O-])cc1C` (stereo unspecified), “inactive”; under `Cc1ccc(-c2ccc(/C=N\NC(=O)c3cc4c(ccc5ccccc54)o3)o2)cc1[N+](=O)[O-]`, 37.7 µM (active).
To `C/C(=N\N1C(=O)c2ccccc2NC1c1ccco1)c1ccccc1O` (stereo unspecified) belongs 2 µM (active); to `Cc1nc2c(ncn2-c2ccccc2)c(=O)n1NC(=O)CN1CCCC1`, “inactive”; to `CC(C)Cc1nc2sc3c(SCC(N)=O)ncnc3c2c2c1CCC2`, “inactive”.
For `CC(C)CC1C(=O)N(Cc2cn(CCC3OCCCO3)nn2)CCS(=O)(=O)N1Cc1ccc(-c2ccc(Cl)nc2)cc1` (stereo unspecified), the Potency is 31.6 µM (active).
Under `CC(C)c1ccc(/C=C(\NC(=O)c2ccccc2)C(=O)NCCCn2ccnc2)cc1` stands “inactive”.
For the molecule `CC1(C)C(=O)Nc2ccccc2N1C(=O)COC(=O)Cc1ccc(Cl)c(Cl)c1`, the Potency entry was “inactive”.
In the case of `CN(C)CCOC1(Cc2ccc(F)cc2)CCC(C(C)(C)C)CC1` (stereo unspecified), the Potency was 21.2 µM (active).
Under `CC#CCN(Cc1ccco1)C(=O)C1CCC(=O)N(CCc2cccc(F)c2)C1` (stereo unspecified) stands “inactive”.
In the case of `O=C1c2cccc3c([N+](=O)[O-])ccc(c23)C(=O)N1CC1CCCO1` (stereo unspecified), the Potency result was “inactive”.
Under `O=C(CSc1nnc(NC(=O)c2ccccc2[N+](=O)[O-])s1)NC1CCCC1` stands “inactive”; under `CC(C)Cn1c(N)c(C(=O)COC(=O)c2cc3ccccc3cc2O)c(=O)n(C)c1=O`, “inactive”; under `Cc1cc(N2CCN(C)CC2)nc2ccc(NC(=O)Nc3ccccc3)cc12`, 17.8 µM (active).
Under `Nc1nc2nccc(-c3cccnc3)n2n1` stands “inactive”; under `Cc1cc(=O)oc2cc(OC(=O)c3cncc(Br)c3)ccc12`, “inactive”.
On to `CC(C)CC(=O)NC(=S)Nc1nc(-c2ccc(Cl)cc2)cs1`, for which the Potency entry was “inactive”.
Regarding `CC(C)NC(=O)COCc1cc(-c2ccc3c(c2)OCO3)on1`, the Potency entry is “inactive”.
Regarding `CC(C)c1ccc(S(=O)(=O)N2CCN(C(=O)C3CCCC3)CC2)cc1`, the Potency entry is “inactive”.
For the molecule `CCOC(=O)c1nnn(-c2nonc2N)c1-c1ccc(Br)cc1`, the Potency entry was “inactive”.
For `COc1cc(/C=C/c2ccc3cccc(O)c3n2)ccc1O`, the Potency result was “inactive”.
As to `CCOCCCn1/c(=N/C(C)=O)c(C#N)cc2c(=O)n3ccccc3nc21`, the Potency entry is “inactive”.
As to `O=S(=O)(NNc1ncc(C(F)(F)F)cc1Cl)c1ccc(F)cc1F`, the Potency result was “inactive”.
To `COC(=O)C1=C(C)NC(=O)NC1c1ccc(OC(=O)c2ccco2)cc1` (stereo unspecified) belongs “inactive”; to `Cc1ccc(-c2[nH]ncc2/C=N/n2c(COc3ccccc3C)nc3ccccc3c2=O)cc1`, 15.8 µM (active); to `CCOC(=O)Cc1csc(N/C=C2/C(=O)N(c3ccccc3C(F)(F)F)C(=O)c3ccccc32)n1`, “inactive”.
Regarding `Nc1cccc2c1C(=O)N(C(=O)c1cccc(S(=O)(=O)N3CCCCCC3)c1)C2=O`, the Potency entry was “inactive”.
For `O=C(CSc1ccccn1)N1CCN(c2ncc(C(F)(F)F)cc2Cl)CC1`, the Potency entry is “inactive”.
Regarding `COc1cc(O)ccc1-c1nc2cc(C)ccn2c1Nc1ccccc1C`, the Potency is 35.5 µM (active).
Take `C[C@@H]1CN([C@H](C)CO)C(=O)c2cccc(NC(=O)Nc3ccc(F)cc3)c2O[C@H]1CN(C)C(=O)Nc1ccc(C(F)(F)F)cc1`: the Potency was 28.2 µM (active).
In the case of `O=C(Nc1ccncc1)c1ccc2ccccc2c1`, the Potency entry was “inactive”.
To `Cc1ccc(N(C)C(CNS(=O)(=O)c2ccccc2)c2ccccc2)cc1` (stereo unspecified) belongs 25.1 µM (active); to `O=C(NCc1ccc(Cl)c(Cl)c1)C1CCCC1`, “inactive”.

The values above are taken from ChEMBL document CHEMBL1201862, “PubChem BioAssay data set” (2004).
